Results published in PubChem BioAssay.
Where “and” joins values, the source holds several entries; their conditions need not be identical. Identical values can stand only once. Inconclusive results are not listed. Calls of active or inactive are those of the source.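 The calls were made as follows, unless noted: active = mean z-score across replicates of 1.96 or higher in either the MELAS or the Rieske mutant cell line; inactive = the rest.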

Experiments:
[1] = P. berghei load reduction in hepatocytes – cell-based, HepG2, luciferase luminescence, HepG2 viability, primary screen (AID 624349; in the data active = parasite load remaining mostly below about 12%, no sharp cut-off; inactive = mostly above about 10%;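 also: 100% = mean of DMSO negative control wells on the same plate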); settings: P. berghei liver stage in HepG2, luciferase luminescence, concentration not given here; parasite load remaining: stronger effect = lower value; viability: measured here: HepG2 viability without parasites
[2] = Wnt pathway potentiators raising nuclear beta-catenin – imaging, WNT3A-conditioned medium, mouse C2C12, NPC library, primary screen (AID 1117326; in the data active = nuclear beta-catenin stimulation mostly above about 4.2%, no sharp cut-off; inactive = mostly below about 10%; also: reference of the scale not given here); settings: stronger effect = higher value
[3] = stimulators of insulin release from INS-1E, primary screen, cell-based, 5 mM glucose, NPC library (AID 1117329;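 active = compound raises insulin release from rat beta cells at 5 mM glucose, no numeric limit stated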; also: reference of the scale not given here); settings: rat INS-1E insulin secretion, at 10 µM, stronger effect = higher value
[4] = growth inhibition of GSK3B-pretreated HCT116 cells – cell-based, CellTiter-Glo, 0.2 to 20 µM (AID 1117336;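 active = compounds lowering colon cancer cell viability after pretreatment blocking the GSK3B kinase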); settings: HCT116 viability after GSK3B inhibitor, at 20 µM, stronger effect = higher value
[5] = inhibition of endothelial tube formation, primary screen, imaging, VEGF stimulated, CD31 staining, tube area, NPC library (AID 1117340;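 active = compound that reduces growth-factor-driven endothelial tube area in a mixed cell culture, no cutoff stated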); settings: VEGF-stimulated ADSC/ECFC co-culture, at 10 µM, stronger effect = higher value
[6] = GLP1 release stimulators, primary, NCI-H716, NPC library (AID 1117341;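 active = compound raises GLP1 secretion from the human gut endocrine cells, with no numeric limit stated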; also: reference of the scale not given here); settings: NCI-H716 cells, at 10 µM, stronger effect = higher value
[7] = HCT116 colon cancer cell growth inhibition, primary screen, CellTiter-Glo luminescence, NPC library (AID 1117342;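 active = compounds that lower survival of HCT116 colon cancer cells in the luminescence readout, no numeric limit stated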); settings: at 20 µM (top of the series)
[8] = reduced SW480 viability measured with CellTiter-Glo, NPC library, primary (AID 1117343;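 active = compounds that lower viability of the colon cancer cells in the luminescence readout, with no numeric limit stated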); settings: CellTiter-Glo luminescence; at 20 µM (top of the series) unless noted
[9] = NPC library primary testing for decreased DLD-1 cell viability via CellTiter-Glo (AID 1117346;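 active = compounds that lower survival of DLD-1 colon cancer cells in the luminescence readout, no cutoff given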); settings: DLD-1 viability, CellTiter-Glo luminescence; at 20 µM (top of the series)
[10] = JHH-DIPG-1 glioma cell viability, MIPE5.0 library, CellTiter-Glo luminescence, qHTS (AID 1347067; cut-off not given, nearly all actives have AC50 up to about 26 µM;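 also: cells exposed to compound for 48 hours before readout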); settings: JHH-DIPG-1 glioma viability, CellTiter-Glo ATP luminescence
[11] = growth inhibition of DIPG cells – cell-based, MIPE5.0 library, qHTS (AID 1347068; cut-off not given, nearly all actives have IC50 up to about 30 µM); settings: SU-DIPG-XXV viability
[12] = viability loss with induced miR-34 in A549 – imaging, A549 dox-inducible miR-34, nuclei and caspase counts, primary screen (AID 1347080;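 active = compounds whose cell count with miR-34 switched on is under 0.7 times the count with it off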); settings: A549 miR-34 inducible, Hoechst nuclei count, 48 h
[13] = MELAS cybrid and Rieske KO viability enhancers – cell-based, MELAS cybrids, Rieske KO mouse fibroblasts, CellTiter-Glo, primary screen (AID 1508586); settings: low glucose;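 also: z relative to plate mean and SD of compound and empty wells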
[14] = galactose survival enhancers in mitochondrial complex I cybrids – cell-based, galactose medium, ATP luminescence, primary screen (AID 1645843;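 active = z-score of at least 1.8 in each of two replicates, scored against plate mean and spread of sample wells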;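 also: positive z means more ATP and so rescue of galactose-driven cybrid death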); settings: complex I mutant cybrid cells, 72 h, stronger effect = higher value
[15] = viability loss in pontine glioma line – cell-based, SU-DIPG-XIII, MIPE4.0, CellTiter-Glo, qHTS, dose response (AID 1347061; cut-off not given, nearly all actives have AC50 up to about 37 µM;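 also: cells exposed to compound for 48 hours before readout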); settings: CellTiter-Glo ATP luminescence
[16] = viability loss in pontine glioma line – cell-based, JHH-DIPG-1, MIPE4.0, CellTiter-Glo, qHTS, dose response (AID 1347062; cut-off not given, nearly all actives have AC50 up to about 27 µM); settings: JHH-DIPG-1 viability, CellTiter-Glo ATP luminescence
[17] = viability loss in pontine glioma line – cell-based, SU-DIPG-IV, MIPE4.0, CellTiter-Glo, qHTS, dose response (AID 1347063; cut-off not given, nearly all actives have AC50 up to about 30 µM;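 also: compound exposure lasted 48 hours before the viability readout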); settings: CellTiter-Glo ATP luminescence
[18] = growth inhibition of DIPG cells – cell-based, MIPE4.0 library, CellTiter-Glo luminescence, qHTS (AID 1347066; cut-off not given, nearly all actives have AC50 up to about 30 µM;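 also: cells exposed to compound for 48 hours before readout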); settings: SU-DIPG-VI viability, CellTiter-Glo ATP luminescence
[19] = stronger effect = lower value, cell number ratio, induced over uninduced
[20] = measured here: relative caspase fold change +Dox/-Dox
[21] = measured here: total cells with miR-34 induction, stronger effect = lower value
[22] = measured here: total cells without miR-34 induction
[23] = MELAS cybrid survival, CellTiter-Glo 48 h, stronger effect = higher value
[24] = Rieske KO mouse fibroblast survival, CellTiter-Glo 72 h

Cc1ccc(-c2ncc(Cl)cc2-c2ccc(S(C)(=O)=O)cc2)cn1
parasite load remaining [1]: 30% (inactive)
viability [1]: 120%
nuclear beta-catenin stimulation ([2]; at 10 µM): 10.8% (inactive)
nuclear beta-catenin stimulation ([2]; stimulation, at 2 µM): 8.4%
insulin secretion stimulation [3]: 2.3% (inactive)
viability decrease [4]: 27.3% (inactive)
tube area decrease [5]: -22.7% (inactive)
GLP1 secretion stimulation [6]: 0.5% (inactive)
inhibition of viability [7]: -14.5% (active)
viability decrease (inhibition) [8]: 5.7% (inactive)
viability decrease (inhibition) [9]: 12.4% (inactive)
outcome [10]: inactive
outcome [11]: inactive
fold change [12, 19]: 0.833 (inactive)
fold change [12, 20]: 0.95
cell count [12, 21]: 8800
cell count [12, 22]: 10600
z-score [13, 23]: -0.283 (inactive) and 0.00989 (inactive)
z-score [13, 24]: 0.187 and -0.33
z-score [14]: 1.08 (inactive)

CN(c1nccc(=O)[nH]1)C1CCN(c2nc3ccccc3n2Cc2ccc(F)cc2)CC1
nuclear beta-catenin stimulation ([2]; at 10 µM): -1.9% (inactive)
nuclear beta-catenin stimulation ([2]; stimulation, at 2 µM): -0.5%
insulin secretion stimulation [3]: 4.3% (inactive)
viability decrease [4]: -6.8% (inactive)
tube area decrease [5]: 10.5% (inactive)
GLP1 secretion stimulation [6]: -3% (inactive)
inhibition of viability [7]: 26.2% (inactive)
viability decrease (inhibition) [8]: 9.6% (inactive)
viability decrease (inhibition) [9]: -5.1% (inactive)
outcome [15]: inactive
outcome [16]: inactive
outcome [17]: inactive
outcome [18]: inactive
z-score [13, 23]: 0.306 (inactive)
z-score [13, 24]: 0.258

O=C(Nc1cccc2c(=O)cc(-c3nn[nH]n3)oc12)c1ccc(OCCCCc2ccccc2)cc1
parasite load remaining [1]: 45% (inactive)
viability [1]: 94.5%
nuclear beta-catenin stimulation ([2]; at 10 µM): 0.3% (inactive)
nuclear beta-catenin stimulation ([2]; stimulation, at 2 µM): -0.2%
insulin secretion stimulation [3]: 2.85% (inactive)
viability decrease [4]: 108% (active)
tube area decrease [5]: -18.5% (inactive)
GLP1 secretion stimulation [6]: 21.5% (active)
inhibition of viability [7]: 112% (active)
viability decrease (inhibition) [8]: 125% (active)
viability decrease (inhibition) [9]: 88.8% (active)
outcome [18]: inactive
fold change [12, 19]: 0.93 (inactive) and 0.898 (inactive)
fold change [12, 20]: 0.309 and 1.37
cell count [12, 21]: 5160 and 10700
cell count [12, 22]: 5550 and 12000
z-score [13, 23]: 0.447 (inactive) and -0.129 (inactive)
z-score [13, 24]: 0.183 and 0.319
z-score [14]: 1.36 (inactive)

Cc1c(C)c2c(c(C)c1O)CCC(C)(COc1ccc(CC3SC(=O)NC3=O)cc1)O2 (stereo unspecified)
parasite load remaining [1]: 65.9% (inactive) and 36.4% (inactive)
viability [1]: 207% and 95%
nuclear beta-catenin stimulation ([2]; at 10 µM): 1.2% (inactive)
nuclear beta-catenin stimulation ([2]; stimulation, at 2 µM): 10.4%
insulin secretion stimulation [3]: 1.4% (inactive)
viability decrease [4]: 88.4% (active)
tube area decrease [5]: 99.4% (active)
GLP1 secretion stimulation [6]: 11.9% (inactive)
inhibition of viability [7]: 55.4% (active)
viability decrease (inhibition) [8]: 110% (active)
viability decrease (inhibition) [9]: 101% (active)
outcome [16]: inactive
outcome [18]: inactive
outcome [10]: inactive
outcome [11]: inactive
fold change [12, 19]: 1.09 (inactive) and 0.933 (inactive) and 0.824 (inactive)
fold change [12, 20]: 0.891 and 4.13 and 1.35
cell count [12, 21]: 6090 and 11900 and 7450
cell count [12, 22]: 5600 and 12700 and 9040
z-score [13, 23]: -0.456 (inactive) and 0.16 (inactive)
z-score [13, 24]: 0.0968 and -0.894
z-score [14]: 0.175 (inactive)
